High-throughput results (PubChem)
The list is not random: actives were taken first. Their share in the collection is about 4.3%.
CF NFkB block: blocks PAF-induced NF-kB reporter in cystic fibrosis cells. KKLEB NF-kB-GFP reporter, GFP fluorescence overnight. inhibition, % at 5 µM. 360,000 tested, 0.86% active;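 active = at least 50% inhibition at 5 µM, scaled per plate between neutral and stimulator controls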;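 note: PAF is a Pseudomonas aeruginosa culture filtrate used as stimulus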
CHOP inh: CHOP inhibition in unfolded protein response; 220,000 tested, 3.8% active; inhibition, % at 10 µM; CHO-K1 CHOP-promoter luciferase, tunicamycin-induced, 15-18 h; AID 2732;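 active = compounds that reduced the stress-induced luciferase reporter signal by more than about 70% of percent inhibition, limit read from the data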
Peg3 prom inh: Peg3 promoter activity inhibition | HeLa PEG-Prom luciferase reporter, luminescence, overnight | inhibition, % at 20 µM | 360,000 tested, 1.7% active | AID 588405;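 active = inhibition of at least 50% at 20 µM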
KKLEB cytotox: counter-screen for CF NF-kB inhibitors: cytotoxicity; KKLEB CF airway cells viability, ATPlite luminescence, overnight; stronger effect = lower value; cells stimulated with P. aeruginosa culture filtrate; activity change (cytotoxicity), % at 5 µM; 360,000 tested, 0.36% active; AID 602141;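 active = corrected activity change at or below -50% at 5 µM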
HIF-2a inh: blocks HIF-2a reporter activity; 786-0 RCC cells HIF-2a reporter, luciferase luminescence, overnight; inhibition, % at 18.8 µM; 360,000 tested, 0.72% active; AID 624352;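 active = inhibition of the luminescence signal of 40% or more relative to plate controls, in a single-dose primary screen at 18.75 µM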
TRPM1 prom inh: inhibitors of MITF-driven TRPM1 promoter in melanoma cells; inhibition, % at 12.5 µM; SK-MEL-5 TRPM1 promoter luciferase, 24 h; 330,000 tested, 0.83% active;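 active = mean inhibition across replicates of 60% or more, whatever share of single replicates reaches that level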
Numbers stand for hits.

`CCN(/C=N/c1sc2c(c1C#N)CCCCC2)CC` gave CF NFkB block inactive, CHOP inh inactive, Peg3 prom inh inactive, KKLEB cytotox inactive, HIF-2a inh inactive and TRPM1 prom inh inactive.
For COC(=O)c1ccc(/C=C/C(=O)OCC(=O)Nc2sccc2C(N)=O)cc1 the results were CF NFkB block inactive, Peg3 prom inh 88.9, KKLEB cytotox inactive, HIF-2a inh inactive and TRPM1 prom inh inactive.
Screening COc1ccc(S(=O)(=O)N2CCC(c3cc(-c4cccc5ccccc45)n[nH]3)CC2)cc1 returned CF NFkB block inactive, CHOP inh 84, Peg3 prom inh inactive, KKLEB cytotox inactive, HIF-2a inh inactive and TRPM1 prom inh inactive.
Screening Cc1cccc(NC(=O)c2ccc3c(c2)C(=O)N(Cc2cccnc2)C3=O)c1C returned CF NFkB block inactive, Peg3 prom inh inactive, KKLEB cytotox inactive, HIF-2a inh inactive and TRPM1 prom inh inactive.
`CCCCCc1cc(=O)oc2c(C(CCN3CCCC(C)C3)c3cc(OC)c(OC)c(OC)c3)c(OC)cc(OC)c12` (stereo unspecified) gave CF NFkB block inactive, CHOP inh 93, Peg3 prom inh 101, KKLEB cytotox inactive, HIF-2a inh inactive and TRPM1 prom inh 73.
For CCc1ccccc1Oc1nc(NCCOC)nc2cc(-c3ccccc3)sc12 the results were CF NFkB block inactive, Peg3 prom inh inactive, KKLEB cytotox inactive and HIF-2a inh inactive.
Screening COc1cc(SC)ccc1C(=O)Nc1ccccn1 returned CF NFkB block inactive, CHOP inh inactive, Peg3 prom inh inactive, KKLEB cytotox inactive, HIF-2a inh inactive and TRPM1 prom inh inactive.
For CC(N)c1ccc(Cl)cc1Cl (stereo unspecified) the results were CF NFkB block inactive, CHOP inh inactive, Peg3 prom inh inactive, KKLEB cytotox inactive, HIF-2a inh inactive and TRPM1 prom inh inactive.
For N/C(Cc1ccc(Cl)cc1)=N\OC(=O)c1cccc2ccccc12 the results were CF NFkB block inactive, CHOP inh inactive, Peg3 prom inh 111.4, KKLEB cytotox inactive, HIF-2a inh inactive and TRPM1 prom inh inactive.
CC(C)Cn1c(=S)[nH]c2cc(Cl)ccc21 was read as CF NFkB block inactive, CHOP inh inactive, Peg3 prom inh inactive, KKLEB cytotox inactive, HIF-2a inh inactive and TRPM1 prom inh inactive.
`COc1ccc2c(c1)nc(-c1cccc(Br)c1)c(=O)n2C(c1ccccn1)c1nc2ccccc2[nH]1` (stereo unspecified) gave CF NFkB block inactive, Peg3 prom inh inactive, KKLEB cytotox inactive and HIF-2a inh inactive.
For CCOc1ccc(S(=O)(=O)N2CCC(C(=O)N3CCN(c4ccccc4)CC3)CC2)cc1 the results were CF NFkB block inactive, Peg3 prom inh inactive, KKLEB cytotox inactive, HIF-2a inh inactive and TRPM1 prom inh inactive.
Screening O=C(Nc1ccc(Cl)c(Cl)c1)Nc1nccs1 returned CF NFkB block inactive, CHOP inh 79, Peg3 prom inh inactive, KKLEB cytotox inactive, HIF-2a inh inactive and TRPM1 prom inh inactive.
Screening CCC(=O)NC(c1cccs1)c1cc([N+](=O)[O-])c2cccnc2c1OC (stereo unspecified) returned CF NFkB block inactive, Peg3 prom inh inactive, KKLEB cytotox inactive and HIF-2a inh inactive.
`CCCNC(=O)C1(C)CCCN(Cc2ccc(C(=O)OCC)o2)C1` (stereo unspecified) gave CF NFkB block inactive, Peg3 prom inh inactive, KKLEB cytotox inactive and HIF-2a inh inactive.
`Cc1ccc(C)c(Nc2c([N+](=O)[O-])c(=O)oc3ccccc23)c1` gave CF NFkB block inactive, CHOP inh inactive, Peg3 prom inh inactive, KKLEB cytotox inactive, HIF-2a inh inactive and TRPM1 prom inh inactive.
C=CCNC(=S)/N=c1/ccccn1CC was read as CF NFkB block inactive, CHOP inh inactive, Peg3 prom inh inactive, KKLEB cytotox inactive, HIF-2a inh inactive and TRPM1 prom inh inactive.
CCCS(=O)(=O)NC(=O)C1(C)CCN(C(=O)Cc2cccc3ccccc23)C1 (stereo unspecified) was read as CF NFkB block inactive, Peg3 prom inh inactive, KKLEB cytotox inactive and HIF-2a inh inactive.
Screening CCNC(=S)NNC(=O)c1cc(-c2ccc(OCC)cc2)nc2ccccc12 returned CF NFkB block inactive, CHOP inh inactive, Peg3 prom inh inactive, KKLEB cytotox -51, HIF-2a inh inactive and TRPM1 prom inh inactive.
Screening Cc1ccc(C(=O)OCC(=O)Nc2sccc2C(N)=O)cc1NC(=O)c1ccco1 returned CF NFkB block inactive, CHOP inh 71.9, Peg3 prom inh inactive, KKLEB cytotox inactive, HIF-2a inh inactive and TRPM1 prom inh inactive.
COc1cc(CNCCNC(=O)c2nonc2N)ccc1OCc1ccc(Cl)cc1 was read as CF NFkB block inactive, CHOP inh inactive, Peg3 prom inh 88, KKLEB cytotox inactive, HIF-2a inh inactive and TRPM1 prom inh inactive.
Screening CCOC(=O)N(C)c1c(CC)nc2c(OCc3ccc(S(C)(=O)=O)cc3)cccn12 returned CF NFkB block inactive, Peg3 prom inh inactive, KKLEB cytotox inactive and HIF-2a inh inactive.
`O=C(c1ccc(Cl)c([N+](=O)[O-])c1)N1CCN(c2ccccn2)CC1` gave CF NFkB block inactive, CHOP inh inactive, Peg3 prom inh inactive, KKLEB cytotox inactive, HIF-2a inh inactive and TRPM1 prom inh inactive.
Screening CCn1c(SCC(=O)NCc2ccccc2)nnc1-c1ccccc1O returned CF NFkB block inactive, CHOP inh 82.0, Peg3 prom inh inactive, KKLEB cytotox inactive, HIF-2a inh inactive and TRPM1 prom inh inactive.
For O=C(COC(=O)C12CC3CC(CC(C3)C1)C2)Nc1nc2c(F)c(F)c(F)cc2s1 the results were CF NFkB block inactive, CHOP inh 95, Peg3 prom inh inactive, KKLEB cytotox inactive, HIF-2a inh inactive and TRPM1 prom inh inactive.
`CC(=O)c1sc(NC(=O)C(C)Oc2ccc3c(C)cc(=O)oc3c2)nc1C` (stereo unspecified) gave CF NFkB block inactive, Peg3 prom inh inactive, KKLEB cytotox inactive, HIF-2a inh inactive and TRPM1 prom inh inactive.
`Cc1csc(SCC(=O)Nc2cccc3nsnc23)n1` gave CF NFkB block 64, CHOP inh inactive, Peg3 prom inh inactive, KKLEB cytotox inactive, HIF-2a inh inactive and TRPM1 prom inh inactive.
Screening CC(C)c1ccc(-c2nc(N3CCCCCC3)nc3n[nH]c(N)c23)cc1 returned CF NFkB block inactive, CHOP inh 80, Peg3 prom inh inactive, KKLEB cytotox inactive, HIF-2a inh inactive and TRPM1 prom inh inactive.
For O=C(Nc1nnc(-c2cccs2)s1)c1cccc(F)c1 the results were CF NFkB block inactive, CHOP inh 93, Peg3 prom inh inactive, KKLEB cytotox inactive, HIF-2a inh inactive and TRPM1 prom inh inactive.
For Cc1cc(C)c2nc(N3CCC(C(=O)NCCCN4CC(C)CC(C)C4)CC3)sc2c1 (stereo unspecified) the results were CF NFkB block inactive, CHOP inh inactive, Peg3 prom inh 104, KKLEB cytotox inactive, HIF-2a inh inactive and TRPM1 prom inh 83.
